This note sets out measurements from PubChem BioAssay (NCI).

The nature of experiment [1]: NCI Yeast Anticancer Drug Screen. Data for the rad50 strain (AID 155).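 Note: 0% = growth of vehicle-only cultures of the same strain.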 The following applies: S. cerevisiae rad50 strain growth inhibition, stronger effect = higher value. Summed up: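 Yeast carrying a defined DNA repair defect were exposed to test compounds, and growth was compared with vehicle-treated controls to give percent inhibition.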
Experiment [2] in a line: NCI Yeast Anticancer Drug Screen. Data for the mec2-1 strain (AID 157). To be noted: S. cerevisiae mec2-1 strain, stronger effect = higher value. Summed up:
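Yeast mec2-1 mutant treated with compound. Readout: growth inhibition vs vehicle controls.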

Experiment [3] in a line: NCI Yeast Anticancer Drug Screen. Data for the sgs1 mgt1 strain (AID 161).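 Note: 0% = growth of cultures given vehicle only.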 The following applies: S. cerevisiae sgs1 mgt1 strain, stronger effect = higher value. Summed up: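 Mutant yeast exposed to compound; growth scored against vehicle-only wells.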
Experiment [4] in a line: NCI Yeast Anticancer Drug Screen. Data for the cln2 rad14 strain (AID 165).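 Note: 0% = growth equal to vehicle treated cultures.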 The following applies: S. cerevisiae cln2 rad14 strain, stronger effect = higher value. Summed up: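 cln2 rad14 yeast strain; compound exposure; growth inhibition read vs vehicle controls.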
Experiment [5] can be described thus: NCI Yeast Anticancer Drug Screen. Data for the bub3 strain (AID 167). The following applies: S. cerevisiae bub3 mutant strain, stronger effect = higher value. Summed up: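 Compounds were applied to a genetically altered yeast strain carrying a cell-cycle control defect. Growth inhibition was scored against vehicle-treated controls.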
The nature of experiment [6]: NCI Yeast Anticancer Drug Screen. Data for the mlh1 rad18 strain (AID 175). The following applies: S. cerevisiae mlh1 rad18 strain growth inhibition, stronger effect = higher value. The procedure, abridged: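 Yeast w/ defined DNA-repair lesions; compound exposure; growth vs vehicle controls → % inhibition.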
Setting [7] is: at 5.0 µM (retest, dose inferred, filed as 0.5).
The mark [8] stands for this setting: at 50.0 µM (retest, dose inferred, filed as 5.0).

Compounds without any hit were thinned out: in the full panel of roughly 79,000, 15% have a hit. A number with no mark means an inactive call. The source made the active and inactive calls. Cut-off read from the data, not from the text of the source: active = growth inhibition above about 70%; inactive = the rest.

Take `CN1CCN(CCSC2Cc3cc(Cl)ccc3Sc3ccccc32)CC1` (stereo not given): the growth inhibition in experiment [1] (setting [7]) was 29%; in experiment [1] (setting [8]), 29%; in experiment [1] (at 50.0 µM), 93% (active); in experiment [2] (setting [7]), 5%; in experiment [2] (setting [8]), 5%; in experiment [2] (at 50.0 µM) it was 91.8% (active). Also, the growth inhibition in experiment [3] (setting [7]) is 19%; in experiment [3] (setting [8]), 19%; in experiment [3] (at 50.0 µM), 92% (active); in experiment [4] (setting [7]), 1%; in experiment [4] (setting [8]) it was 1%; in experiment [4] (at 50.0 µM), 91.6% (active). Besides, the growth inhibition in experiment [5] (setting [7]) was 16%; in experiment [5] (setting [8]), 16%; in experiment [5] (at 50.0 µM) it was 93.8% (active); in experiment [6] (setting [7]), 29%; in experiment [6] (setting [8]), 29%; in experiment [6] (at 50.0 µM), 92.5% (active).
For `CC1CCC(C(C)C2C(O)CC3C4CCC5CC(O)CCC5(C)C4CCC32C)NC1` (stereo not given), the growth inhibition was 3% in experiment [1] (setting [7]); 98% (active) in experiment [1] (setting [8]); 91.8% (active) in experiment [1] (at 50.0 µM); 1% in experiment [2] (setting [7]); 96% (active) in experiment [2] (setting [8]); 82.2% (active) in experiment [2] (at 50.0 µM). In addition, the growth inhibition is 6% in experiment [3] (setting [7]); 97% (active) in experiment [3] (setting [8]); 93.2% (active) in experiment [3] (at 50.0 µM); -4% in experiment [4] (setting [7]); 96% (active) in experiment [4] (setting [8]); 90% (active) in experiment [4] (at 50.0 µM). Moreover, the growth inhibition is 2% in experiment [5] (setting [7]); 95% (active) in experiment [5] (setting [8]); 90% (active) in experiment [5] (at 50.0 µM); 4% in experiment [6] (setting [7]); 97% (active) in experiment [6] (setting [8]); 92.9% (active) in experiment [6] (at 50.0 µM).
As for `CCOC(=O)N1CCN(CCCCCCOc2c(Cl)cc(Cl)cc2Cl)CC1`, the growth inhibition in experiment [1] (setting [7]) was 45%; in experiment [1] (setting [8]), 98% (active); in experiment [1] (at 50.0 µM) it was 98.7% (active); in experiment [2] (setting [7]), 41%; in experiment [2] (setting [8]) it was 99% (active); in experiment [2] (at 50.0 µM), 96.1% (active). For the same molecule, the growth inhibition in experiment [3] (setting [7]) was 71% (active); in experiment [3] (setting [8]), 99% (active); in experiment [3] (at 50.0 µM) it was 92% (active); in experiment [4] (setting [7]) it was 58%; in experiment [4] (setting [8]) it was 98% (active); in experiment [4] (at 50.0 µM), 98.4% (active). Moreover, the growth inhibition in experiment [5] (setting [7]) was 64%; in experiment [5] (setting [8]), 98% (active); in experiment [5] (at 50.0 µM), 97.2% (active); in experiment [6] (setting [7]), 49%; in experiment [6] (setting [8]), 99% (active); in experiment [6] (at 50.0 µM), 98.2% (active).
With `[Pt].c1ccc([PH+](CC[PH+](CC[PH+](c2ccccc2)c2ccccc2)CC[PH+](c2ccccc2)c2ccccc2)c2ccccc2)cc1`, the growth inhibition in experiment [1] (setting [7]) was 54%; in experiment [1] (setting [8]), 96% (active); in experiment [1] (at 50.0 µM), 89.8% (active); in experiment [2] (setting [7]), 97% (active); in experiment [2] (setting [8]) it was 98% (active); in experiment [2] (at 50.0 µM), 90.7% (active). Further, the growth inhibition in experiment [3] (setting [7]) is 28%; in experiment [3] (setting [8]), 97% (active); in experiment [3] (at 50.0 µM), 91.7% (active); in experiment [4] (setting [7]), 27%; in experiment [4] (setting [8]), 97% (active); in experiment [4] (at 50.0 µM), 89.3% (active). Moreover, the growth inhibition was 93% (active) in experiment [5] (setting [7]); 97% (active) in experiment [5] (setting [8]); 89.8% (active) in experiment [5] (at 50.0 µM); 68% in experiment [6] (setting [7]); 97% (active) in experiment [6] (setting [8]); 88.7% (active) in experiment [6] (at 50.0 µM).
For the molecule `CCN(CC)CCC(=O)/C=C/c1ccc(C)cc1`, the growth inhibition in experiment [1] (setting [7]) was 4%; in experiment [1] (setting [8]) it was 97% (active); in experiment [1] (at 50.0 µM) it was 57.4%; in experiment [2] (setting [7]) it was 9%; in experiment [2] (setting [8]), 99% (active); in experiment [2] (at 50.0 µM), 10.9%. Moreover, the growth inhibition in experiment [3] (setting [7]) was 4%; in experiment [3] (setting [8]) it was 99% (active); in experiment [3] (at 50.0 µM), 18.6%; in experiment [4] (setting [7]) it was 3%; in experiment [4] (setting [8]) it was 97% (active); in experiment [4] (at 50.0 µM), 50%. Also, the growth inhibition is 7% in experiment [5] (setting [7]); 99% (active) in experiment [5] (setting [8]); 15.1% in experiment [5] (at 50.0 µM); 6% in experiment [6] (setting [7]); 99% (active) in experiment [6] (setting [8]); 24.1% in experiment [6] (at 50.0 µM).
As for `N#CC(C#N)=C/C=C/c1c(Cl)cccc1Cl`, the growth inhibition in experiment [1] (setting [7]) is 7%; in experiment [1] (setting [8]) it was 41%; in experiment [1] (at 50.0 µM), 71.2% (active); in experiment [2] (setting [7]), 15%; in experiment [2] (setting [8]), 58%; in experiment [2] (at 50.0 µM), 46.9%. For the same molecule, the growth inhibition in experiment [3] (setting [7]) is 11%; in experiment [3] (setting [8]), 78% (active); in experiment [3] (at 50.0 µM), 58.9%; in experiment [4] (setting [7]) it was 29%; in experiment [4] (setting [8]) it was 68%; in experiment [4] (at 50.0 µM) it was 76.8% (active). Besides, the growth inhibition in experiment [5] (setting [7]) was 25%; in experiment [5] (setting [8]), 79% (active); in experiment [5] (at 50.0 µM), 69.6%; in experiment [6] (setting [7]), 8%; in experiment [6] (setting [8]), 66%; in experiment [6] (at 50.0 µM), 57.1%.
Turning to `S=C(Nc1ccc2cn[nH]c2c1)Nc1ccc2cn[nH]c2c1`, the growth inhibition in experiment [1] (setting [7]) was 7%; in experiment [1] (setting [8]), 46%; in experiment [1] (at 50.0 µM), 79.1% (active); in experiment [2] (setting [7]), 16%; in experiment [2] (setting [8]) it was 0%; in experiment [2] (at 50.0 µM) it was -12.9%. Moreover, the growth inhibition in experiment [3] (setting [7]) was -5%; in experiment [3] (setting [8]), 5%; in experiment [3] (at 50.0 µM), 30.9%; in experiment [4] (setting [7]), -25%; in experiment [4] (setting [8]) it was 2%; in experiment [4] (at 50.0 µM), -1.15%. The growth inhibition in experiment [5] (setting [7]) is 7%; in experiment [5] (setting [8]), 1%; in experiment [5] (at 50.0 µM), 40%; in experiment [6] (setting [7]), 2%; in experiment [6] (setting [8]) it was 17%; in experiment [6] (at 50.0 µM), 41.9%.
Regarding `CCN(CC)CCOC(=O)c1ccc(N=Nc2ccc(O)c3ccccc23)cc1`, the growth inhibition in experiment [1] (setting [7]) was 0%; in experiment [1] (setting [8]), 99% (active); in experiment [1] (at 50.0 µM), 98.8% (active); in experiment [2] (setting [7]) it was 4%; in experiment [2] (setting [8]), 100% (active); in experiment [2] (at 50.0 µM), 99.1% (active). Besides, the growth inhibition in experiment [3] (setting [7]) is 6%; in experiment [3] (setting [8]), 99% (active); in experiment [3] (at 50.0 µM) it was 99% (active); in experiment [4] (setting [7]), 6%; in experiment [4] (setting [8]) it was 99% (active); in experiment [4] (at 50.0 µM) it was 86.8% (active). The growth inhibition in experiment [5] (setting [7]) was -2%; in experiment [5] (setting [8]), 99% (active); in experiment [5] (at 50.0 µM), 41.1%; in experiment [6] (setting [7]), -7%; in experiment [6] (setting [8]) it was 99% (active); in experiment [6] (at 50.0 µM) it was 99% (active).
For the molecule `CC1(c2ccccc2)Nc2ccccc2C1=Nc1ccccc1` (stereo not given), the growth inhibition was -1% in experiment [1] (setting [7]); 34% in experiment [1] (setting [8]); 93.5% (active) in experiment [1] (at 50.0 µM); -4% in experiment [2] (setting [7]); 30% in experiment [2] (setting [8]); 97.7% (active) in experiment [2] (at 50.0 µM). The growth inhibition is -3% in experiment [3] (setting [7]); 54% in experiment [3] (setting [8]); 96.3% (active) in experiment [3] (at 50.0 µM); -8% in experiment [4] (setting [7]); 75% (active) in experiment [4] (setting [8]); 97.2% (active) in experiment [4] (at 50.0 µM). In addition, the growth inhibition in experiment [5] (setting [7]) was -7%; in experiment [5] (setting [8]), 77% (active); in experiment [5] (at 50.0 µM) it was 95.8% (active); in experiment [6] (setting [7]) it was -2%; in experiment [6] (setting [8]), 86% (active); in experiment [6] (at 50.0 µM), 97.3% (active).
With `COc1ccc2c(Cc3ccc(O)cc3)cncc2c1O`, the growth inhibition in experiment [1] (setting [7]) is -1%; in experiment [1] (setting [8]), 6%; in experiment [1] (at 50.0 µM), 8.65%; in experiment [2] (setting [7]), -8%; in experiment [2] (setting [8]) it was 26%; in experiment [2] (at 50.0 µM), 51.5%. The growth inhibition in experiment [3] (setting [7]) was -3%; in experiment [3] (setting [8]), 16%; in experiment [3] (at 50.0 µM), -7.15%; in experiment [4] (setting [7]) it was 5%; in experiment [4] (setting [8]) it was 4%; in experiment [4] (at 50.0 µM) it was 91.8% (active). Moreover, the growth inhibition is -5% in experiment [5] (setting [7]); -4% in experiment [5] (setting [8]); 71.5% (active) in experiment [5] (at 50.0 µM); 6% in experiment [6] (setting [7]); 27% in experiment [6] (setting [8]); 97.6% (active) in experiment [6] (at 50.0 µM).
